Laboratory results reported in ChEMBL document CHEMBL3988442, “University of Dundee, Small-Polar-MMV Screening Library” (2021).
Values joined by “and” are separate entries in the source; they are usually repeats but may differ in a detail not shown here. Equal values may be shown once. Among all 67,000 compounds or so, about 40 (0.06%) showed an effect of 50% or more. This is one part of a sample in which strong results are shown more often than they occur.

These molecules were tested against T1, Coenzyme A biosynthesis bifunctional protein CoaBC (Mycobacterium tuberculosis (strain ATCC 25618 / H37Rv)) (UniProt P9WNZ1) (assay: Biomol Green assay for MtCoaBC inhibitor, OD650 read). Settings: 30 µM.
T1 sequence (whole entry): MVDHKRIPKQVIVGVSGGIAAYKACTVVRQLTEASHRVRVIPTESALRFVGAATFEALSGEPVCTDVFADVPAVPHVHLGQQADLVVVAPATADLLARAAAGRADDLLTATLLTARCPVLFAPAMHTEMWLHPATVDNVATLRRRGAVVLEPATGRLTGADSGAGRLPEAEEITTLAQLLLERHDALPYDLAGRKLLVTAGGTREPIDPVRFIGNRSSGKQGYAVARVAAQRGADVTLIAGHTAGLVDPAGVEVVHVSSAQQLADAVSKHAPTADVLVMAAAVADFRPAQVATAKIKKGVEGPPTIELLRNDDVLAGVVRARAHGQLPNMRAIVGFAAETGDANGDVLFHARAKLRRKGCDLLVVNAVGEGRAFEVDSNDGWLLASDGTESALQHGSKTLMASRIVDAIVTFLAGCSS
Assay type: functional
Parameters: scale not given: in the data most compounds retested in dose-response had high values

Going from COCC(=O)NC(CC(C)C)c1nc2cccnc2n1C (centres undefined) to CC(C)CC(NC(=O)c1ccco1)c1nc2cccnc2n1C (centres undefined), the Percent Effect falls from -0.123% to -9.45%.

Going from COc1cccc(CC(=O)N2CC[C@H]3[C@@H]2CCC(=O)N3C)c1 to COc1cccc(S(=O)(=O)N2CCN(C)[C@@H]3CS(=O)(=O)C[C@@H]32)c1, the Percent Effect rises from -4.44% to -2.92%.

First: Cc1ccsc1CN1C[C@@H]2COC[C@]2(CNC(=O)c2ccco2)C1
Second: COCCNC(=O)[C@H]1CN(Cc2sccc2C)C[C@H]2OCC[C@@H]12
The Percent Effect of the first is lower: 2.1% for the first, 2.59% for the second.

Compared with Cn1cc(N2C[C@@H]3CN(Cc4ccoc4)C[C@@H]3C2=O)cn1, CCS(=O)(=O)N1C[C@H]2CN(Cc3cccc(F)c3)C(=O)[C@H]2C1 is lower in Percent Effect: -6.36% for the first, -7.25% for the second.

Compared with CN(C)C(C(=O)N1CCC(CCO)CC1)c1ccccc1F (centres undefined), CCOCC1CCN(C(=O)C(c2c(F)cccc2F)N(C)C)CC1 (centres undefined) is lower in Percent Effect: 10.1% for the first, -0.163% for the second.

First: CN(C)c1ncc(C(=O)N2C[C@H]3C[C@H](Oc4ccccc4)C[C@H]3C2)cn1
Second: O=C(COCCOc1ccccc1)NC1CCN(c2ncccn2)CC1
The Percent Effect of the first is higher: 12.4% for the first, -6.77% for the second.

Compared with Cc1nc(-c2ccc(CC(=O)N3CCN(C(=O)C4CC4)CC3)cc2)cs1, Cc1nc(-c2ccc(CC(=O)N3CCNC(=O)C3)cc2)cs1 is higher in Percent Effect: -8.67% for the first, -8.27% for the second.

Compared with O=C1CC[C@H]2CN(c3ncc(F)cn3)CC[C@H]2N1CCc1c[nH]cn1, Cc1cccc(CN2CC[C@@H]3[C@@H]2CCN3C(=O)c2cnoc2C)n1 is higher in Percent Effect: -3.02% for the first, 8.49% for the second.

Compared with CC(C)NC(=O)[C@@]12CCO[C@@H]1CCN(Cc1ccc3c(c1)OCO3)C2, O=C(NC1CC1)[C@@H]1CCO[C@@H]2CCN(Cc3ccsc3)C[C@H]21 is higher in Percent Effect: -0.976% for the first, 8.23% for the second.

First: CCN1C[C@H]2CCN(C(=O)NC)CC[C@H]2S1(=O)=O
Second: CNC(=O)N1CC[C@@H]2CN(Cc3cccc(Cl)c3)S(=O)(=O)[C@@H]2CC1
The Percent Effect of the first is higher: 8.02% for the first, 6.19% for the second.

Compared with Cc1cc(S(=O)(=O)Nc2cccc(I)c2)sc1C(=O)O, CC(=O)c1cccc(NS(=O)(=O)c2cc(C)c(C(=O)O)s2)c1 is lower in Percent Effect: 2.58% for the first, -3% for the second.

First: c1cnc(N2CCO[C@H]3[C@H](OCC4CCOCC4)CC[C@@H]32)nc1
Second: COC[C@@]12CC[C@@H](N3CCOCC3)C[C@H]1CCN(c1cnccn1)C2
The Percent Effect of the first is higher: 1.73% for the first, -5.95% for the second.

Compared with Cc1ccc(N2C[C@H]3CCC[C@@H](CN4CCOCC4)[C@H]3C2)nn1, Cc1ccc(CN2CCOCC2c2[nH]ncc2C)cn1 (centres undefined) is lower in Percent Effect: 4.17% for the first, -2.47% for the second.

Compared with Cc1cccc(C(=O)N2CCCC(c3noc(C)n3)C2)n1 (centres undefined), Cc1nc(C2CCCN(C(=O)c3cc(Cl)c[nH]3)C2)no1 (centres undefined) is higher in Percent Effect: -20.7% for the first, 2.57% for the second.

First: Cn1nc(-c2cccs2)cc1[C@H]1CN2CC[C@H]1C[C@@H]2CN
Second: CN1C(Cn2cccn2)C[C@@H]2CN(Cc3ccccn3)CC[C@@H]21 (some centres undefined)
The Percent Effect of the first is lower: -39.9% for the first, -8.3% for the second.

First: Cc1cc(C(=O)NC2CCN(c3ncccc3C#N)CC2)no1
Second: Cc1cc(NC(=O)C2CCN(c3nnc(C)c(C)c3C#N)CC2)no1
The Percent Effect of the first is lower: -0.609% for the first, 2.42% for the second.

First: COCCC(Cc1cccc(Br)c1)C(=O)N(C)C (centres undefined)
Second: COCCC(Cc1cccc(Br)c1)C(N)=O (centres undefined)
The Percent Effect of the first is lower: -3.54% for the first, 4.72% for the second.

Going from COCc1nc2cc(NCc3ccc(C)o3)ccc2o1 to COCc1nc2cc(NCc3cc[nH]n3)ccc2o1, the Percent Effect falls from 13% to 10.3%.

First: Cc1cn[nH]c1C1COCCN1Cc1ccsc1 (centres undefined)
Second: CN(C)CCN1CCO[C@H]2CN(C(=O)c3ccsc3)C[C@H]21
The Percent Effect of the first is lower: -1.45% for the first, 0.976% for the second.

First: O=C(NC1CC1)[C@@H]1CCO[C@@H]2CCN(C3CCCC3)C[C@H]21
Second: O=C(O)c1cc(-n2cc3c(n2)CCC3)cc(S(=O)(=O)NC2CCCC2)c1
The Percent Effect of the first is higher: 7.17% for the first, -0.121% for the second.

Going from COc1ccc(CN2CCCC2)cc1Oc1ccc(NC(C)=O)cc1 to CC(=O)Nc1ccc(Oc2ccc(CN3CCCC3)cc2F)cc1, the Percent Effect rises from 1.65% to 9.5%.

Going from Cc1ccc2[nH]c(CO[C@H]3CN(C(=O)C4CC4)C[C@H]3F)nc2c1 to CN1C[C@@H](F)[C@@H](OCc2nc3ccc(C#N)cc3[nH]2)C1, the Percent Effect rises from 5.96% to 8.8%.

First: CCO[C@H]1CN(C(=O)c2ccnnc2)[C@@H]2COC[C@H]12
Second: O=C1OCCN1CC(=O)N1C[C@H]2CC[C@@H]1CN(C(=O)c1cccnc1)C2
The Percent Effect of the first is lower: -7.56% for the first, 7.56% for the second.

First: CN(C)C(=O)CN1C[C@@H]2CC[C@H](C1)N(C/C=C/c1ccc(F)cc1)C2
Second: O=C(COCCOc1ccccc1)NC1CCN(C(=O)C2CC2)CC1
The Percent Effect of the first is higher: -5.7% for the first, -27.3% for the second.

First: O=S(=O)(CCCn1cncn1)Cc1ccccc1Cl
Second: O=S(=O)(CCCn1cncn1)Cc1cccc(F)c1
The Percent Effect of the first is lower: 0% for the first, 3.23% for the second.

Compared with Cc1csc(CN2CC[C@H]3C[C@H](c4nc(C)no4)O[C@@H]3C2)n1, CC(C)CN1CC[C@@H]2[C@@H]1CCN2S(=O)(=O)c1cn(C)cn1 is higher in Percent Effect: -2.84% for the first, 4.68% for the second.

O=C(O)c1cc(-n2cc3c(n2)CCC3)cc(S(=O)(=O)N2CCOCC2)c1 gave a Percent Effect of -5.92%.

O=S(=O)(CCCn1cncn1)Cc1ccc(F)cc1Cl was tested, and the Percent Effect was 96.3% and 94.5%.
